Results on 30 compounds are retold here after PubChem BioAssay.

Assay [1] is described as follows: viability loss in pontine glioma line – cell-based, SU-DIPG-XVII, MIPE5.0, CellTiter-Glo, qHTS, dose response (AID 1347060).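 For AC50: cells exposed to compound for 48 hours before viability readout.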 Conditions: CellTiter-Glo ATP luminescence.
The nature of assay [2]: viability loss in pontine glioma line – cell-based, SU-DIPG-XIII, MIPE4.0, CellTiter-Glo, qHTS, dose response (AID 1347061; cut-off not given, nearly all actives have AC50 up to about 37 µM;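 note: cells exposed to compound for 48 hours before readout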). Conditions: CellTiter-Glo ATP luminescence. For orientation: In ATP-based viability assays light output follows the ATP content of the culture.
A short description of assay [3]: viability loss in pontine glioma line – cell-based, SU-DIPG-IV, MIPE4.0, CellTiter-Glo, qHTS, dose response (AID 1347063; cut-off not given, nearly all actives have AC50 up to about 30 µM;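 note: compound exposure lasted 48 hours before the viability readout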). The note with it: CellTiter-Glo ATP luminescence.
Assay [4] can be described thus: viability loss in pontine glioma line – cell-based, SU-DIPG-XIII, MIPE5.0, CellTiter-Glo, qHTS, dose response (AID 1347064; cut-off not given, nearly all actives have AC50 up to about 23 µM;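 for AC50: cells exposed to compound for 48 hours before the viability read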). Conditions: CellTiter-Glo ATP luminescence.
Assay [5] in a line: viability loss in pontine glioma line – cell-based, SU-DIPG-XXV, MIPE5.0, CellTiter-Glo, qHTS, dose response (AID 1347065).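 Note: cells exposed to compound for 48 hours before ATP readout.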 Conditions: CellTiter-Glo ATP luminescence.
A short description of assay [6]: JHH-DIPG-1 glioma cell viability, MIPE5.0 library, CellTiter-Glo luminescence, qHTS (AID 1347067).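 Note: cells exposed to compound for 48 hours before readout.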 Conditions: JHH-DIPG-1 glioma viability, CellTiter-Glo ATP luminescence.
A short description of assay [7]: growth inhibition of DIPG cells – cell-based, MIPE5.0 library, qHTS (AID 1347068; cut-off not given, nearly all actives have IC50 up to about 30 µM;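 for IC50: cells exposed to compound for 48 hours before viability readout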). The note with it: SU-DIPG-XXV viability. On the technique in general: In qHTS, concentration-response curves come from the screen itself.
Assay [8] has as its system Aerobactin synthetase IucA (Klebsiella pneumoniae). The assay can be described thus: inhibition of K. pneumoniae IucA enzyme – biochemical, Tocris library, absorbance (AID 1345561; call rule not given here;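 note: 100% = enzyme without compound and 0% = no enzyme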). Conditions: purified IucA enzyme assay, absorbance (OD) read-out; stronger effect = lower value;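 tested at 8 µM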.
Assay [9] in a line: GFP-Q80 aggregate reduction, neuronal-like cells, cell-based, NGF-treated PC12, GFPQ80 (AID 1614).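 Note: lower means fewer inclusions and 0 means no inclusions at all.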 Conditions: PC12 NGF-treated GFP-polyQ80 inclusion reduction.
In assay [10] the target is ATP-dependent translocase ABCB1 (Homo sapiens) (UniProt P08183). Kind of assay: P-glycoprotein substrate transport blockade – cell-based (AID 377; in the data active = fluorescence slope change above about 50%). Conditions: MDR1-expressing cells, fluorescent substrate accumulation slope; stronger effect = higher value; concentration not given here.
A short description of assay [11]: chitosan synthesis blockers in C. neoformans – flow cytometry, Cibacron Brilliant Red staining (AID 1347148; call rule not given here;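 note: compound exposure lasted three days at 37 degrees C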). The note with it: Cryptococcus neoformans chitosan, stronger effect = lower value; at 10 µM unless noted. Background: A flow cytometer gives signals particle by particle.

Where “and” joins values, the source holds several entries; their conditions need not be identical. Equal entries are not always repeated. Inconclusive results are not listed. Calls of active or inactive are those of the source. Unless noted, no cut-off is given here; in the data, nearly all actives have AC50 up to about 26 µM.

Chain of ATP-dependent translocase ABCB1 (Homo sapiens) (P08183 whole entry, looked up): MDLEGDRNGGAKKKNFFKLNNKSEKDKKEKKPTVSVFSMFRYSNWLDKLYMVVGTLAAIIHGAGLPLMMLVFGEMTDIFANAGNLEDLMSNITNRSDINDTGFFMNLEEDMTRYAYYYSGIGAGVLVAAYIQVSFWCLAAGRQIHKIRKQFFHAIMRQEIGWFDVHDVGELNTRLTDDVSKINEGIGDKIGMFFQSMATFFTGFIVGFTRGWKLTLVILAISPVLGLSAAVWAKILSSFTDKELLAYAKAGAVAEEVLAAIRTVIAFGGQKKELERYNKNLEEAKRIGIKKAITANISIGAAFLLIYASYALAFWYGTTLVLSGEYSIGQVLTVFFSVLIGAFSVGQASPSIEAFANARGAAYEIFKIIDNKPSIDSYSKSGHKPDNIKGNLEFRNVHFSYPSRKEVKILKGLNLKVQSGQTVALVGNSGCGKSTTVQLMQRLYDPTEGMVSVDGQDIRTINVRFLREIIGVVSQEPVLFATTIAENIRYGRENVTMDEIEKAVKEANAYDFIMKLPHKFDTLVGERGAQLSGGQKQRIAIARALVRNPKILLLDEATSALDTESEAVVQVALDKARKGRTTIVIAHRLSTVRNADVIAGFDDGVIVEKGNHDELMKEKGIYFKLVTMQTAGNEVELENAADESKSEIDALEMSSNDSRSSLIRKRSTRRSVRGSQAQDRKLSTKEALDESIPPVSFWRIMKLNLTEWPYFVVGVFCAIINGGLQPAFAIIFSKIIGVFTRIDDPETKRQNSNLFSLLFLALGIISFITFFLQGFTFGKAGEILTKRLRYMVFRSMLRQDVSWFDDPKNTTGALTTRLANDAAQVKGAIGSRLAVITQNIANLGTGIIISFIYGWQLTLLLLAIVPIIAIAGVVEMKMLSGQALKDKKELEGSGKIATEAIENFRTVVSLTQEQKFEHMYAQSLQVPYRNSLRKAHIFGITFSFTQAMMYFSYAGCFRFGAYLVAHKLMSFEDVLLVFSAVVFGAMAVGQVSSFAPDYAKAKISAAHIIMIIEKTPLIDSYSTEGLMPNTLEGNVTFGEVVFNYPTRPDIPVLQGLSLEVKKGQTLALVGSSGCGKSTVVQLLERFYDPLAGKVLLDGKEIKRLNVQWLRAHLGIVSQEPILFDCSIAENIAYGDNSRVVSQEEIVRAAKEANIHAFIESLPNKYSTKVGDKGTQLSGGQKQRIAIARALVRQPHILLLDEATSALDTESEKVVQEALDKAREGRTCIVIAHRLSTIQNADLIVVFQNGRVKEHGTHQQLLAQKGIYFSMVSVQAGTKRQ

Take `CS(=O)(=O)c1ccc(C2=C(c3ccccc3)C(=O)OC2)cc1`: the outcome in assay [1], in assay [2], in assay [3], in assay [4], in [5] and in assay [6] was inactive. For the same compound, the result in assay [7] was inactive.
The term remaining activity denotes the signal under treatment as a percentage of the control signal. Regarding `O=[N+]([O-])c1cccc2cn[nH]c12`, the remaining activity in [8] was 107% (inactive).
As to `C[C@H]1COc2c(N3CCN(C)CC3)c(F)cc3c(=O)c(C(=O)O)cn1c23`, the outcome in assay [1], in assay [2], in [3], in assay [4], in assay [5] and in assay [6] was inactive. For the same compound, the outcome in assay [7] was inactive.
As to `CC(C)NCC(O)COc1cccc2ccccc12` (centres undefined), the inclusion score in [9] was 2. The remaining activity in [8] was 97.5% (inactive).
With `CN(C)CCC(c1ccc(Cl)cc1)c1ccccn1` (centres undefined), the fluorescence slope change in assay [10] is 220% (active). Moreover, in assay [9], the inclusion score stood at 2.
Consider `C[C@]12CC[C@@H]3c4ccc(O)cc4CC[C@H]3[C@@H]1CC[C@@H]2O`, for which the result in assay [4] and in assay [5] was inactive. Further, the fold fluorescence in assay [11] is 5.13 [at 183.6 µM] (inactive).
As for `CNCCC=C1c2ccccc2CCc2ccccc21`, the fluorescence slope change in assay [10] was 145% (active).
For the compound `OC[C@H]1O[C@@H](Oc2cc(O)cc(/C=C/c3ccc(O)cc3)c2)[C@H](O)[C@@H](O)[C@@H]1O`, the compound was classed as inactive in assay [5], in assay [6] and in assay [7].
Regarding `C=CC1=C(C(=O)O)N2C(=O)[C@@H](NC(=O)/C(=N\O)c3csc(N)n3)[C@H]2SC1` (stereo in doubt), the result in assay [3] was inactive.
`CC(=O)O[C@]1(C(C)=O)CC[C@H]2[C@@H]3C[C@H](C)C4=CC(=O)CC[C@]4(C)[C@H]3CC[C@@]21C`: the compound was classed as inactive in assay [3], in assay [6] and in assay [7].
With `CC(=O)N=c1sc(S(N)(=O)=O)nn1C`, the fluorescence slope change in [10] is 65.4% (active). The same compound yielded an inclusion score in assay [9] of 2.
For `Cn1cc[nH]c1=S`, in that order: 21.6% (inactive) and 2.
As to `C[C@H](CCC(=O)O)[C@H]1CC[C@H]2[C@@H]3[C@@H](O)C[C@@H]4C[C@H](O)CC[C@]4(C)[C@H]3CC[C@]12C`, the compound was called inactive in assay [1], in assay [3], in [5], in assay [6] and in assay [7].
With `CCCC1O[C@@H]2C[C@H]3[C@@H]4CCC5=CC(=O)C=C[C@]5(C)[C@H]4[C@@H](O)C[C@]3(C)[C@]2(C(=O)CO)O1` (some centres undefined), the fluorescence slope change in assay [10] is 56.9% (active). The remaining activity in [8] is 98.4% (inactive) and 108% (inactive).
For `CC(CCc1ccccc1)NCC(O)c1ccc(O)c(C(N)=O)c1` (centres undefined), in assay [9], the inclusion score turned out to be 2.
As to `Cc1ccc(N(CC2=NCCN2)c2cccc(O)c2)cc1`, the fluorescence slope change in assay [10] was 72.4% (active). In addition, in [9], the inclusion score was 2. Moreover, the call in assay [1], in assay [2], in assay [4] and in [5] was inactive. For the same compound, in assay [11], the fold fluorescence is 4.52 [at 177.7 µM] (inactive).
The term AC50 denotes the concentration giving half of the maximal activity seen. As for `Nc1ccn([C@@H]2O[C@H](CO)[C@@H](O)C2O)c(=O)n1` (some centres undefined), the AC50 in [1] was 0.263 µM (active). The result in assay [2], in assay [4], in assay [5], in assay [6] and in assay [7] was inactive.
Regarding `COc1ccc2c3c1O[C@H]1C[C@@H](O)C=C[C@@]31CCN(C)C2`, the fluorescence slope change in [10] was 9.8% (inactive). Moreover, in [9], the inclusion score amounted to 2. In assay [8], the remaining activity was 110% (inactive). Also, the result in assay [2] and in assay [3] was inactive.
In the case of `CCN1CCN(C(=O)N[C@@H](C(=O)N[C@@H]2C(=O)N3[C@@H]2SC(C)(C)[C@@H]3C(=O)O)c2ccccc2)C(=O)C1=O`, the fluorescence slope change in [10] is 1.5% (inactive).
Turning to `CC(C)[N+]1(C)C2CCC1CC(OC(=O)C(CO)c1ccccc1)C2` (centres undefined), in assay [8], the remaining activity was 98.6% (inactive). The result in [3] was inactive.
With `CC[C@H](C)C(=O)O[C@H]1CCC=C2C=C[C@H](C)[C@H](CC[C@@H]3C[C@@H](O)CC(=O)O3)[C@H]21`, in assay [8], the remaining activity was 123% (inactive). Besides, the half-maximal activity concentration (AC50) is 6.61 µM (active) in assay [1] and 23.5 µM (active) in assay [6].
For `COc1cc(CNC(=O)CCCC/C=C/C(C)C)ccc1O`, the remaining activity in assay [8] was 122% (inactive). Further, the call in [1], in assay [2], in assay [3], in [6] and in [7] was inactive. Further, the fold fluorescence in assay [11] is 7.26 [at 163.7 µM] (inactive).
The term IC50 denotes the concentration at which inhibition is half-maximal. Turning to `CC/C(=C(\c1ccccc1)c1ccc(OCCN(C)C)cc1)c1ccccc1`, the fluorescence slope change in [10] was 142% (active). In addition, the remaining activity in assay [8] was 79.2% (inactive). For the same compound, the AC50 was 17.1 µM (active) in assay [1]; 26.4 µM (active) in assay [3]; 13.5 µM (active) in assay [4]; 19.1 µM (active) in assay [5]; 21.5 µM (active) in assay [6]. Also, the IC50 in [7] is 17.1 µM (active). In addition, the fold fluorescence in assay [11] was 8.26 [at 134.6 µM] (inactive).
In turn, `COc1c(C)c2c(c(O)c1C/C=C(\C)CCC(=O)O)C(=O)OC2` had an inclusion score in assay [9] of 1. In addition, in assay [8], the remaining activity is 113% (inactive). The AC50 in assay [1] is 0.742 µM (active). Also, the fold fluorescence in assay [11] was 7.43 [at 156.1 µM] (inactive).
In the case of `CCCCCCCCCCCC1=C(O)C(=O)C=C(O)C1=O`, in [8], the remaining activity is 99.6% (inactive). The compound was called inactive in assay [2] and in assay [7]. Moreover, in [3], the AC50 was 0.0526 µM (active).
In assay [9], `O=C(O)c1cccnc1C(=O)O` displayed an inclusion score of 2. For the same compound, in assay [8], the remaining activity is 95.4% (inactive).
Consider `O=c1cc(-c2ccc(O)cc2)oc2cc(O)cc(O)c12`, for which the inclusion score in assay [9] was 1.5. The remaining activity in assay [8] is 107% (inactive). In addition, the AC50 is 16.6 µM (active) in [1], 2.96 µM (active) in [3] and 16.6 µM (active) in [4].
With `NCCc1cnc[nH]1`, the inclusion score in [9] stood at 2. For the same compound, the remaining activity in [8] is 107% (inactive). The compound was classed as inactive in assay [1], in assay [2], in [4], in assay [5], in [6] and in assay [7]. Besides, in assay [11], the fold fluorescence was 5.22 [at 449.9 µM] (inactive).
Consider `CN1C[C@H](C(=O)N[C@]2(C)O[C@@]3(O)[C@@H]4CCCN4C(=O)[C@H](Cc4ccccc4)N3C2=O)C[C@@H]2c3cccc4[nH]cc(c34)C[C@H]21`, for which, in [10], the fluorescence slope change was 122% (active). Moreover, the remaining activity in assay [8] was 86.1% (inactive).
In the case of `CCCCOc1cc(CC2CNC(=O)N2)ccc1OC` (centres undefined), the remaining activity in assay [8] was 104% (inactive).
